What follows are molecules tested against AMP-activated protein kinase, AMPK (Homo sapiens) (UniProt P54646+O43741+P54619+Q9UGJ0+Q9Y478+Q13131+Q9UGI9) (assay: AMP-dependent Kinase enzyme assay. An in vitro enzyme assay that detects ADP turnover that is directly proportional to AMPK activity. This uses naive AMPK that is activated during the assay with MK-8722). Conditions: 30 µM.
Format: functional
Design: scale not given: direction of the effect not stated beside the values

Compound | Percent Effect
Cc1cc(C[S+]([O-])Cc2ccccc2C)no1 (centres undefined) | 5.62%
CN(C)CCN(Cc1cccc(F)c1)C(=O)c1ccn(C)c(=O)c1 | 9.63%
c1ccc(CCN2CCN(C3CCOC4(CCOCC4)C3)CC2)nc1 (centres undefined) | -2.83%
O=C(NCC(=O)N1CCCCC1)c1sccc1C1CC1 | -1.89%
COc1ccc(CCNC(=O)c2ccc(=O)n(C)c2)c(Cl)c1 | 5.99%
O=C(C1CCOC1)N1CCN(CC(F)(F)F)c2ccccc21 (centres undefined) | 11.6%
CC(C)CC(=O)N1Cc2ccccc2CC1C(=O)Nc1nccs1 (centres undefined) | -4.39%
CCC(CC)C(=O)N1CCC2(CC1)c1ccccc1[C@@H](OC)[C@@H]2O | 14%
CCNc1cc2c(nn1)CCN(C(=O)c1ccc(-n3cccn3)nc1)C2 | -5.94%
O=C(c1cscn1)N1CCc2[nH]nc(Nc3ccccc3)c2C1 | 10.9%
CC(C)n1nccc1CN1Cc2nccn2CC1c1ccccc1 (centres undefined) | -2.65%
Cc1nc(C)c(C(=O)N2CCCc3c(F)ccc(F)c32)o1 | -2.55%
Cc1c(NCCO)cccc1OC1CCCC1 | -6.27%
CCc1ncc2c(n1)CN(c1cc(NCCO)nc(N)n1)C2 | -219%
CNC(=O)N1CCOCC1c1c(C)nn(C)c1C (centres undefined) | -2.45%
Cc1ccc(N2CCCN(C(=O)CCCn3ccnc3C)CC2)nn1 | -0.453%
O=C(Cn1ccc(-c2ccccc2)n1)N1CCN(C(=O)C2CC2)CC1 | -3.88%
CCn1cc(NC(=O)NCCN2CCCc3ccccc32)cn1 | 7.2%
CC(Oc1ccc2c(c1)OCO2)C(=O)N1CCC(N2CCCC2)CC1 (centres undefined) | 6.31%

— ChEMBL document CHEMBL3988442, “University of Dundee, Small-Polar-MMV Screening Library” (2021)
